Results filed as inconclusive are left out. Active and inactive are the calls of the source. How the source made its calls, unless noted: active means hit-call score of the fitted dose curve at least 0.9, where 1 is the maximum; inconclusive means response in the unintended direction; inactive means score below 0.9.
Legend:
[1] = target: Cellular tumor antigen p53 (Homo sapiens) (UniProt P04637); assay: TOX21_p53_BLA_p2_ratio: Tox21 HCT-116 p53 Agonism Beta-lactamase Assay, Ratio, Phase 2 (AID 2283592)
In short: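 First, HCT116 reporter cells settle for 5 h at 37C. Next, DMSO compound solutions are pinned in (217-fold dilution) and left 16 h. Finally, CCF4-AM substrate is loaded 2 h at room temperature and the 460/530 nm ratio read.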

[2] = TOX21_p53_BLA_p3_viability: Viability Assessment in the Tox21 HCT-116 p53 Agonism Beta-lactamase Assay, Phase 3 (AID 2283593);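 further: cells exposed to compound for 16 h before reading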
In short: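 HCT116 cells, 4000/well, dosed 5 h after plating by pin transfer (217-fold dilution from DMSO stock) and incubated 16 h at 37C, 5% CO2. Viability read as ATP luminescence with CellTiter-Glo after 30 min at room temperature.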

[3] = target: Cellular tumor antigen p53 (Homo sapiens) (UniProt P04637); assay: TOX21_p53_BLA_p3_ratio: Tox21 HCT-116 p53 Agonism Beta-lactamase Assay, Ratio, Phase 3 (AID 2283596)
In short: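 Cells were seeded at 4000/well, rested 5 h at 37C, then dosed with DMSO compound solutions (217-fold dilution) for 16 h. CCF4-AM substrate was loaded for 2 h at room temperature, and the 460/530 nm emission ratio was fitted for gain of signal versus DMSO.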

[4] = TOX21_p53_BLA_p4_viability: Viability Assessment in the Tox21 HCT-116 p53 Agonism Beta-lactamase Assay, Phase 4 (AID 2283597);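 further: hits lower the luminescence signal meaning cytotoxicity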
In short: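 4000 HCT116 cells per well; 5 h attachment; compounds from DMSO, 217-fold dilution; 16 h at 37C. Then CCF4-AM, 2 h RT, followed by CellTiter-Glo, 30 min RT, luminescence. Decrease = cytotoxicity.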

[5] = target: Cellular tumor antigen p53 (Homo sapiens) (UniProt P04637); assay: TOX21_p53_BLA_p5_ratio: Tox21 HCT-116 p53 Agonism Beta-lactamase Assay, Ratio, Phase 5 (AID 2283599)
In short: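 HCT-116 p53-bla cells (4000/well) plated 5 h, dosed with compound (217-fold DMSO dilution) for 16 h at 37 C; CCF4-AM substrate 2 h at room temperature. Activity is the 460/530 nm emission ratio (405 nm excitation), fitted in gain-of-signal direction versus DMSO.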

[6] = TOX21_p53_BLA_p5_viability: Viability Assessment in the Tox21 HCT-116 p53 Agonism Beta-lactamase Assay, Phase 5 (AID 2283600)
In short: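 Decreased CellTiter-Glo luminescence denotes lost viability. Exposure: 16 h at 37C, 5% CO2, with compounds from DMSO stocks diluted 217-fold in wells of 4000 cells.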

[7] = target: Cellular tumor antigen p53 (Homo sapiens) (UniProt P04637); assay: TOX21_p53_BLA_p4_ratio: Tox21 HCT-116 p53 Agonism Beta-lactamase Assay, Ratio, Phase 4 (AID 2283601)
In short: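 HCT-116 p53 beta-lactamase reporter cells (4000/well) preincubated 5 h, then compound (217-fold dilution of DMSO stock) for 16 h at 37C. CCF4-AM substrate added 2 h at room temperature; 460/530 nm emission ratio fitted upward versus DMSO.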

[8] = system: Thyroperoxidase (TPO), gene 54314; assay: CCTE_Simmons_AUR_rTPO: CCTE's Amplex UltraRed Assay for Thyroperoxidase (TPO) Inhibition, Simmons Lab (AID 2283662)
In short: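 Rat thyroid microsomal TPO + 25 uM AUR in 200 mM K phosphate; cpd 5 nM–87.5 uM [final], 8 conc, 0.5% DMSO; 300 uM H2O2 starts rxn; 37C dark 30 min; endpoint FI 544/590 nm; n=3.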

[9] = target: Luciferin 4-monooxygenase (Photinus pyralis) (UniProt P08659); assay: CCTE_Simmons_QuantiLum_inhib_2: CCTE's Firefly Luciferase Inhibition Assay, Simmons Lab (AID 2283767)
In short: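 First, 5 ng purified luciferase in phosphate buffer with BSA is dispensed per well. Next, test chemicals (5 nM to 87.5 uM final, 0.5% DMSO) are added and incubated 30 min at 37C in darkness. Finally, luciferin reagent is injected and luminescence read kinetically.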

[10] = target: Nucleoli Translocation, AR (gene 367) (UniProt P10275); assay: UPITT_HCI_U2OS_AR_TIF2_Nucleoli_Antagonist: University of Pittsburgh U2OS Androgen Receptor-Transcriptional Intermediary Factor 2 (AR-TIF2) Antagonism High Content Imaging Assay for Nucleoli Translocation (AID 2283997)
In short: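 Compounds are added at 20 uM final concentration in 0.2% DMSO to U2OS cells carrying AR-RFP and TIF2-GFP fusions. Nucleolar AR-RFP fluorescence is then quantified by automated imaging. Antagonism is fitted positively against DHT baseline.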

[11] = target: Nucleoli Translocation, AR (gene 367) (UniProt P10275); assay: UPITT_HCI_U2OS_AR_TIF2_Nucleoli_Agonist: University of Pittsburgh U2OS Androgen Receptor-Transcriptional Intermediary Factor 2 (AR-TIF2) Agonism High Content Imaging Assay for Nucleoli Translocation (AID 2283998)
In short: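 U2OS cells expressing RFP-tagged human AR and GFP-tagged TIF2; red fluorescence in nucleoli quantified by high-content imaging. Primary screen at 20 uM final (0.2% DMSO); concentration-response 0.195–50 uM (0.5% DMSO), fitted upward versus DMSO.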

[12] = target: Ratio of Nucleoli Translocation and Cytoplasm, AR (gene 367) (UniProt P10275); assay: UPITT_HCI_U2OS_AR_TIF2_Nucleoli_Cytoplasm_Ratio_Antagonist: University of Pittsburgh U2OS Androgen Receptor-Transcriptional Intermediary Factor 2 (AR-TIF2) Antagonism High Content Imaging Assay for Ratio of Nucleoli Translocation and Cytoplasm (AID 2283999);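 further: antagonists lower the DHT-driven ratio of nucleolar to cytoplasmic red signal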
In short: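 Compounds were added to U2OS cells carrying red-fluorescent AR and green-fluorescent TIF2, first at 20 uM, with hits confirmed in triplicate and titrated from 0.195 to 50 uM. Nucleolar versus cytoplasmic AR-RFP fluorescence was then quantified by imaging, with analysis relative to DHT.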

[13] = target: Ratio of Nucleoli Translocation and Cytoplasm, AR (gene 367) (UniProt P10275); assay: UPITT_HCI_U2OS_AR_TIF2_Nucleoli_Cytoplasm_Ratio_Agonist: University of Pittsburgh U2OS Androgen Receptor-Transcriptional Intermediary Factor 2 (AR-TIF2) Agonism High Content Imaging Assay for Ratio of Nucleoli Translocation and Cytoplasm (AID 2284000);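 further: hits raise the red nucleolar to cytoplasm ratio above vehicle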
In short: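 Human osteosarcoma U2OS line, AR-RFP plus TIF2-GFP; compounds 0.195–50 uM final, 0.5% DMSO. Readout: nucleolar/cytoplasmic RFP ratio by HCI, positive direction vs DMSO baseline.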

[14] = CCTE_Harrill_HTTr_Apoptosis_MCF7: CCTE's 6-hour Apoptosis Assessment for the High-Throughput Transcriptomics (HTTr) Platform, in MCF-7 cells cultured in DMEM + 10% fetal bovine serum, Harrill Lab (AID 2284011; active means hit-call score of the fitted dose curve at least 0.9, where 1 is the maximum; inactive means score below 0.9)
In short: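 MCF-7 cells in DMEM + 10% FBS exposed 6 h to chemicals over an eight-point dilution series. Caspase-3/7 activation imaged by high-content CellEvent Green staining; fitted bidirectionally versus DMSO.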

[15] = CCTE_Shafer_MEA_dev_firing_rate_mean: CCTE's Neural Network Formation Assay for Mean Firing Rate, Shafer Lab (AID 2284031; active means hit-call score of the fitted dose curve at least 0.9, where 1 is the maximum; inactive means score below 0.9)
In short: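 Steps: seed rat cortical cells (1.5 x 10^5/well) with laminin on PEI-coated MEA; dose day 0; record DIV 5/7/9/12, full media and compound exchange after DIV 5 and 9 recordings; compute well-mean firing rate AUC.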

[16] = CCTE_Shafer_MEA_dev_per_burst_spike_percent: CCTE's Neural Network Formation Assay for Percent of Spikes in a Burst, Shafer Lab (AID 2284032; active means hit-call score of the fitted dose curve at least 0.9, where 1 is the maximum; inactive means score below 0.9)
In short: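 Value is trapezoidal AUC over recordings on days 5, 7, 9 and 12 of the well-mean fraction of spikes falling in single-electrode bursts; rat cortical cultures exposed continuously from plating, treatment renewed DIV 5 and 9, fitted downward against DMSO.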

[17] = CCTE_Shafer_MEA_dev_active_electrodes_number: CCTE's Neural Network Formation Assay for Number of Active Electrodes, Shafer Lab (AID 2284040)
In short: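 Counts electrodes per well firing at least 5 spikes/min, recorded on days 5, 7, 9 and 12 in rat cortical cultures dosed continuously from plating (treatment refreshed DIV 5, 9). Value is the area under the curve over recordings, fitted downward relative to DMSO.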

[18] = CCTE_Shafer_MEA_dev_burst_rate: CCTE's Neural Network Formation Assay for Burst Rate, Shafer Lab (AID 2284042; active means hit-call score of the fitted dose curve at least 0.9, where 1 is the maximum; inactive means score below 0.9)
In short: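 Rat primary cortical cultures on PEI/laminin MEA; compound from plating, re-dosed at DIV 5, 9 media change. Single-electrode bursts/recording length, well mean of active electrodes; AUC over DIV 5–12 recordings; loss-of-signal vs DMSO.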

Chain of Cellular tumor antigen p53 (Homo sapiens) (P04637 whole entry, looked up): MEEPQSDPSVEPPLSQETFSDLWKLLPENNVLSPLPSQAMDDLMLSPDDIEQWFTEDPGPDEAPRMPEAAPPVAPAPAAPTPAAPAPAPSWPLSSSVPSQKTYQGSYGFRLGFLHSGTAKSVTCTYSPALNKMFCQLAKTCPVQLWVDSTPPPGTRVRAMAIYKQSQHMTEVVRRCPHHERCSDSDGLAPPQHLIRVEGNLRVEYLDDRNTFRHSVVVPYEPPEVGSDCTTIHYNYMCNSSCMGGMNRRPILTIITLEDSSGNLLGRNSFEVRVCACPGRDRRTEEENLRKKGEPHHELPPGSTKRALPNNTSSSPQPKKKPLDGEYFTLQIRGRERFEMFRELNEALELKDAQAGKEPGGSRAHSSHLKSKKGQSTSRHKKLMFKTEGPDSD
Chain of Nucleoli Translocation, AR (gene 367) (P10275 whole entry, looked up, the tested form may be a part): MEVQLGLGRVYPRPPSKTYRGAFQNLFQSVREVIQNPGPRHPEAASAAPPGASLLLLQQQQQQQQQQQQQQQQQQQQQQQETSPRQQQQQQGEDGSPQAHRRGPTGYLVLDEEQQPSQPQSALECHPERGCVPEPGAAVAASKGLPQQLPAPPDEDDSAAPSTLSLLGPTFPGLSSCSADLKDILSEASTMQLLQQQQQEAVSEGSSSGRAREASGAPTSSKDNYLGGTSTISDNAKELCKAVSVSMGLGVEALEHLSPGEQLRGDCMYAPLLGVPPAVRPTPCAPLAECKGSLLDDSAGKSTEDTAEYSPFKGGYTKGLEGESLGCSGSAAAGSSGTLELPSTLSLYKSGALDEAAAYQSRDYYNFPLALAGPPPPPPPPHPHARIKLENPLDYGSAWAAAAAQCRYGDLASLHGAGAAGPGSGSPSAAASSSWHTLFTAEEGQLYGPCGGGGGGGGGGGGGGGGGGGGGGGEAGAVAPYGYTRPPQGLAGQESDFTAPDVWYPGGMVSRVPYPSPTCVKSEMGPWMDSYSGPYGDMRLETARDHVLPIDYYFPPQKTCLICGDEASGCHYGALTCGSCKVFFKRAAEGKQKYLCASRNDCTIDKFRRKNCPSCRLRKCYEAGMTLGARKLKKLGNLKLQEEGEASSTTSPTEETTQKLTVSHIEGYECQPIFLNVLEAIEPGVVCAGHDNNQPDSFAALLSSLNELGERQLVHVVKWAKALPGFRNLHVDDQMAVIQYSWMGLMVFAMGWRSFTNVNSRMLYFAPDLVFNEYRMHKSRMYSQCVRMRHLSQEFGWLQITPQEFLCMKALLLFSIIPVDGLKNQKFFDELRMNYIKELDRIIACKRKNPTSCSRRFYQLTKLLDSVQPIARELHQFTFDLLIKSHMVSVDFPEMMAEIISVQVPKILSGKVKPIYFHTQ
Chain of Ratio of Nucleoli Translocation and Cytoplasm, AR (gene 367) (P10275 whole entry, looked up): as the sequence (P10275 whole entry, looked up, the tested form may be a part) above
Chain of Luciferin 4-monooxygenase (Photinus pyralis) (P08659 whole entry, looked up): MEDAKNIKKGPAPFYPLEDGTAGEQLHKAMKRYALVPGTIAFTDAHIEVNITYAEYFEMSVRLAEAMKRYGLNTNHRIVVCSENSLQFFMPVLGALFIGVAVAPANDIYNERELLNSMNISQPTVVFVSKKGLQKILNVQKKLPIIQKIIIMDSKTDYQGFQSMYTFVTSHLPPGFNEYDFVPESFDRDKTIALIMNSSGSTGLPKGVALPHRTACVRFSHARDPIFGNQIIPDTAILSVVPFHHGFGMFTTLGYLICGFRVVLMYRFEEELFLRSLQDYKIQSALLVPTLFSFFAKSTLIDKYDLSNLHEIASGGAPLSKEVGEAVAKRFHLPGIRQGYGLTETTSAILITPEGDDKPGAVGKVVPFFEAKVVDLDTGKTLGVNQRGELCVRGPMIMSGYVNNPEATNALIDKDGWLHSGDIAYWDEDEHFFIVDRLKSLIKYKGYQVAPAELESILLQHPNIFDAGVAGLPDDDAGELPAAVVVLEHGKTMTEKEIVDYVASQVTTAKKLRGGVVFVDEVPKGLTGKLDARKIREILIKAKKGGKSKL

SMILES: c1ccc2cc3c(cc2c1)-c1cccc2cccc-3c12
- AC50 [1]: 3.24 µM (active)
- outcome [2]: inactive
- AC50 [3]: 11 µM (active)
- outcome [4]: inactive
- AC50 [5]: 4.58 µM (active)
- outcome [6]: inactive
- AC50 [7]: 1.98 µM (active)
- outcome [8]: inactive
- outcome [9]: inactive
- AC50 [10]: 1.19 µM (active)
- outcome [11]: inactive
- outcome [12]: inactive
- outcome [13]: inactive
- outcome [14]: inactive
- outcome [15]: inactive
- outcome [16]: inactive
- outcome [17]: inactive
- outcome [18]: inactive
